{
  "source": "PubChem BioAssay (NCATS)",
  "key": {"[1]": {"assay": "Primary qHTS to identify inhibitors of SARS-CoV-2 cell entry (AID 1645846; calls by dose curve; also: nearly all actives have a fitted effect of over 45% in size; also: potency is read from the fitted curve at half-maximal effect)", "settings": "SARS-CoV-2 pseudovirus cell entry assay, luminescence; activity change, negative = inhibition: at 57.1 µM (top of the series) unless noted", "summary_of_the_method": "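Inhibition of spike-mediated entry was scored in human ACE2-transfected Expi293F cells. Particles were MLV-pseudotyped with Wuhan-Hu-1 S carrying a 19-aa C-terminal deletion; signal was luciferase after two days, scaled between spike PP and fusion-protein-free PP.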"}, "[2]": {"assay": "Primary qHTS for inhibitors of nuclear receptor binding SET domain protein 2 (NSD2) in an isogenic RCH-ACV NSD2 p.E1099K mutant (9B) (AID 1645876); also: potency is read from the fitted curve at half-maximal effect; nearly all actives have a fitted effect of over 70% in size"}, "[3]": {"assay": "VSVG counterscreen qHTS to identify inhibitors of SARS-CoV-2 cell entry (AID 1645847; calls by dose curve; also: potency is read from the fitted curve at half-maximal effect; nearly all actives have a fitted effect of over 65% in size)", "summary_of_the_method": "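Luminescence from a luciferase reporter, normalised to bald particle and VSV-G pseudotyped particle wells, is the read-out. Cells are HEK293 expressing human ACE2, exposed to compound 1 h before a 48 h particle infection at 37 °C.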"}, "[4]": {"biological_target": "Alpha-galactosidase (Coffea arabica) (UniProt Q42656)", "sequence (Q42656 whole entry, looked up)": "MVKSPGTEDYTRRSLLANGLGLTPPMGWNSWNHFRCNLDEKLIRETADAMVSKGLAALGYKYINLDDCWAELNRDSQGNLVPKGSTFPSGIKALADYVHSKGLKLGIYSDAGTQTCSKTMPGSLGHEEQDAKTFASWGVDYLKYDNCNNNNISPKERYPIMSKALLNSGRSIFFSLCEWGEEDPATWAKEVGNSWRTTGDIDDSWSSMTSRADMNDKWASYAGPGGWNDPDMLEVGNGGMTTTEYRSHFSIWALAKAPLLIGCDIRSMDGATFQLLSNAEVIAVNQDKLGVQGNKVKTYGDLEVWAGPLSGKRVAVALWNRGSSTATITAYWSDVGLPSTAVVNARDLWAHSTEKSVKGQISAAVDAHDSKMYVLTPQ", "assay": "Counterscreen for Glucocerebrosidase Inhibitors: qHTS Assay for Coffee Bean alpha-Galactosidase at pH 4.5 (AID 957)", "summary_of_the_method": "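Green coffee bean enzyme (2 nM final) was incubated with compounds (0.7 nM to 77 uM) and 4-methylumbelliferyl alpha-D-galactopyranoside (80 uM final) in 50 mM citric acid, 0.005% Tween-20, pH 4.5, 20 min at room temperature; AC50 from Hill fits.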"}, "[5]": {"assay": "Validation screen for inhibitors of Lassa infection (AID 463096; calls by dose curve)"}, "[6]": {"biological_target": "Rap guanine nucleotide exchange factor 3 (Homo sapiens) (UniProt O95398)", "sequence (O95398 whole entry, looked up)": "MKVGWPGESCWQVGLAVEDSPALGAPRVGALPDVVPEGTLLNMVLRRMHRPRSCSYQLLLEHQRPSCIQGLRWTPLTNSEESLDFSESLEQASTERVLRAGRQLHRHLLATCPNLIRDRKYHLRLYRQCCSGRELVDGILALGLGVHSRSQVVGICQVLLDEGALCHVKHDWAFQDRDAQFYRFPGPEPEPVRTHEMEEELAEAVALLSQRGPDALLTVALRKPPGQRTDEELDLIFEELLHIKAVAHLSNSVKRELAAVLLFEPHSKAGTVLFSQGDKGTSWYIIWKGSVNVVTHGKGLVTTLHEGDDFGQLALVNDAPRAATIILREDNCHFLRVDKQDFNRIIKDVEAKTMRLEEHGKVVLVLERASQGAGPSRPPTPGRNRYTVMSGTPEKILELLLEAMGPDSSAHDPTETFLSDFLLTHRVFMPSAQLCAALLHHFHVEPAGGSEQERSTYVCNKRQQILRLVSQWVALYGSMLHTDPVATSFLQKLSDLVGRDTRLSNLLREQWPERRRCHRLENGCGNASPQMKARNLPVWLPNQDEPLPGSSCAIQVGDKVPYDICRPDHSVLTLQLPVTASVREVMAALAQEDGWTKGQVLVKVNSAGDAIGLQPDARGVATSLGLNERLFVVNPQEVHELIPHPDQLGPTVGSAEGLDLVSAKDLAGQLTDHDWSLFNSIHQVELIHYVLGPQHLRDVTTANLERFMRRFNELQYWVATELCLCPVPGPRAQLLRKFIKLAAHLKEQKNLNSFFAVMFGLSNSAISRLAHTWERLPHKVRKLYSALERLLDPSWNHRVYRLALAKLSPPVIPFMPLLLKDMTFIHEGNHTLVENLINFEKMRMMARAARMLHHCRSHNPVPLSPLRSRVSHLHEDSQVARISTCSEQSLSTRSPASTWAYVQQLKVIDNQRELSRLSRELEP", "assay": "Confirmatory qHTS for antagonist of cAMP-regulated guanine nucleotide exchange factor 3 (EPAC1) (AID 1645880); also: nearly all actives have a fitted effect of over 55% in size; also: potency is read from the fitted curve at half-maximal effect", "summary_of_the_method": "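Nucleotide exchange uses 100 nM EPAC1, 250 nM RAP1B-BODIPY-GDP and 50 uM GDP, with compounds in a concentration-titration series. After 5 min at room temperature, fluorescence (480 nm ex/540 nm em) is read every 5 min for 30 min. Data are normalized to control ATA and DMSO.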"}, "[7]": {"biological_target": "Rap guanine nucleotide exchange factor 3 (Homo sapiens) (UniProt O95398)", "assay": "Confirmatory qHTS for agonist of cAMP-regulated guanine nucleotide exchange factor 3 (EPAC1) (AID 1645881);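 also: EPAC1 catalysed release of BODIPY-GDP from Rap1B seen as fluorescence loss; nearly all actives have a fitted effect of over 75% in size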"}, "[8]": {"biological_target": "Rap guanine nucleotide exchange factor 4 (Homo sapiens) (UniProt Q8WZA2)", "sequence (Q8WZA2 whole entry, looked up)": "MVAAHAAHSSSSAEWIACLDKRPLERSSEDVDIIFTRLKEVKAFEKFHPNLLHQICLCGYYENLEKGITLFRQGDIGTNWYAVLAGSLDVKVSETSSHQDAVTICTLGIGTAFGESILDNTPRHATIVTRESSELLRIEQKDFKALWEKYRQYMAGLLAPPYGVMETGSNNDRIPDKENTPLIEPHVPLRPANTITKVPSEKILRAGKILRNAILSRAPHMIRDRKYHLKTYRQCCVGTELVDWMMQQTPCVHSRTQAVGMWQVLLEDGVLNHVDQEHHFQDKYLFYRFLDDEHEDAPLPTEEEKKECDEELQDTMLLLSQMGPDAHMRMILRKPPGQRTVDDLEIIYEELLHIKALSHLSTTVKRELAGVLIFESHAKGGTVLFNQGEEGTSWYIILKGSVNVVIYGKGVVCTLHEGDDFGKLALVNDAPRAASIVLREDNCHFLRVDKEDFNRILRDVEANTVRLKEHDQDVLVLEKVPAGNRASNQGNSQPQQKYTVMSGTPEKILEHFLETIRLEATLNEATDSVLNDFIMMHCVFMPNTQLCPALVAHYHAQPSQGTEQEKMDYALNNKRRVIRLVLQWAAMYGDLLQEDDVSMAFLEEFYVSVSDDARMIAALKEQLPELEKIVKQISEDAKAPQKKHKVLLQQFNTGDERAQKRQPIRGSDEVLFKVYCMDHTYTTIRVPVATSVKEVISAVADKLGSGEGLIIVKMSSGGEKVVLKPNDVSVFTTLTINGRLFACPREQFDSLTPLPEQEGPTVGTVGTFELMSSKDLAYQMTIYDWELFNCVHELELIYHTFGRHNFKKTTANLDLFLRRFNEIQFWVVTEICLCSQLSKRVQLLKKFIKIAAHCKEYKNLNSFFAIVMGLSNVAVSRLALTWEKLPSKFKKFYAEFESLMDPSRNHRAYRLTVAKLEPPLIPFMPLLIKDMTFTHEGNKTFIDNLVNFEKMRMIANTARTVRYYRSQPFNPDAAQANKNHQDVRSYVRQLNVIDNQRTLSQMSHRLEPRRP", "assay": "Confirmatory qHTS for agonist of cAMP-regulated guanine nucleotide exchange factor 4 (EPAC2) (AID 1645884);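 also: nucleotide exchange releases bodipy-GDP from Rap1 and this lowers its fluorescence; nearly all actives have a fitted effect of over 65% in size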"}, "[9]": {"biological_target": "Rap guanine nucleotide exchange factor 4 (Homo sapiens) (UniProt Q8WZA2)", "assay": "Confirmatory qHTS for antagonist of cAMP-regulated guanine nucleotide exchange factor 4 (EPAC2) (AID 1645885); also: nearly all actives have a fitted effect of over 25% in size; also: potency is read from the fitted curve at half-maximal effect"}, "[10]": {"biological_target": "Rap guanine nucleotide exchange factor 3 (Homo sapiens) (UniProt O95398)", "assay": "Counterscreen qHTS for antagonist of cAMP-regulated guanine nucleotide exchange factor 3 (EPAC1) (AID 1645888);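 also: fluorescence loss as bound BODIPY-GDP is released from Rap1B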", "summary_of_the_method": "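Rap1B-BODIPY-GDP 250 nM + GDP 50 uM; cpds 7-pt, final 9.74 nM–152 uM (activator mode) or from 7.32 nM upwards (inhibitor mode); RT; FI 480/540 nm at 5 and 30 min, then ± cAMP, reread.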"}},
  "note": "Results filed as inconclusive are left out. Entries that show only a call come without a potency. The source made the active and inactive calls. Unless noted, calls follow the shape of the dose curve; as a rule, active = well fitted curve in the direction sought with a large enough effect; inconclusive = small, poorly fitted or top-dose-only effect, or another doubt; inactive = no such curve, though single readings can be large; an effect the other way counts as inactive or inconclusive.",
  "data": [
    {"compound": "CC(C)Oc1ccc(-c2nc(-c3cccc4c3CC[C@@H]4NCCO)no2)cc1C#N", "values": [
      {"measurement": "Potency", "setting": "[1]", "value": "inactive"}
    ]},
    {"compound": "NC(=O)[C@H]1CCS[C@@H]2C[C@]3(CCCN3C(=O)Cc3ccc(NC(=O)COc4ccc(Cl)cc4Cl)cc3)C(=O)N12", "values": [
      {"measurement": "Potency", "setting": "[1]", "value": "25.1 µM (active)"}
    ]},
    {"compound": "COC[C@@H]1OC(=O)c2coc3c2[C@]1(C)C1=C(C3=O)[C@H]2CC[C@H](O)[C@@]2(C)C[C@@H]1OC(C)=O", "values": [
      {"measurement": "Potency", "setting": "[2]", "value": "820 nM (active)"}
    ]},
    {"compound": "COc1ccc(N(C)c2nc(C)nc3ccccc23)cc1", "values": [
      {"measurement": "activity change, negative = inhibition", "setting": "[1]", "value": -80.5, "unit": "%"},
      {"measurement": "Potency", "setting": "[3]", "value": "4.82 µM (active)"}
    ]},
    {"compound": "Nc1nc(-c2nn(Cc3ccccc3F)c3ncccc23)ncc1C1CC1", "values": [
      {"measurement": "Potency", "setting": "[3]", "value": "12.1 µM (active)"}
    ]},
    {"compound": "CNC(=O)c1c(-c2ccc(F)cc2)oc2cc(N(CCO)S(C)(=O)=O)c(C3CC3)cc12", "values": [
      {"measurement": "activity change, negative = inhibition", "setting": "[1]", "value": -3.84, "unit": "%"}
    ]},
    {"compound": "CC(C)=CCC/C(C)=C/CC/C(C)=C/CSc1ccccc1C(=O)O", "values": [
      {"measurement": "outcome", "setting": "[4]", "value": "inactive"},
      {"measurement": "Potency", "setting": "[5]", "value": "inactive"},
      {"measurement": "activity change, negative = inhibition", "setting": "[1]", "value": -15.6, "unit": "%"}
    ]},
    {"compound": "CC(=O)c1ccc2c(c1)c1cc(C(C)=O)ccc1n2CCNC(C)C", "values": [
      {"measurement": "Potency", "setting": "[3]", "value": "0.136 µM (active)"}
    ]},
    {"compound": "COc1ncc(-c2ccc3c(Nc4cc(Oc5cc(F)cc(F)c5)cc(C(=O)O)c4)c(S(=O)(=O)NC4CC4)cnc3c2)c(OC)n1", "values": [
      {"measurement": "activity change, negative = inhibition", "setting": "[1]", "value": -25, "unit": "%"}
    ]},
    {"compound": "N#C/C(=C1/Nc2ccccc2S1)c1ccnc(OCc2ccc(CN3CCOCC3)cc2)n1", "values": [
      {"measurement": "activity change, negative = inhibition", "setting": "[1]", "value": -97.6, "unit": "%"}
    ]},
    {"compound": "CCOC(=O)[C@]12Cc3cc(C)ccc3[C@H]1N(C1CCCCC1)C(=O)c1ccccc12", "values": [
      {"measurement": "Potency", "setting": "[6]", "value": "inactive"},
      {"measurement": "Potency", "setting": "[7]", "value": "inactive"},
      {"measurement": "activation", "setting": "[8]", "value": "4.83% [at 17.1 µM, percent relative to cAMP agonist control] (inactive)"},
      {"measurement": "activity change, negative = inhibition", "setting": "[9]", "value": "-27.9% [at 12.7 µM] (inactive)"}
    ]},
    {"compound": "CCCCn1c(NS(=O)(=O)c2ccc(C)cc2)c(C(=O)OCC)c2nc3ccccc3nc21", "values": [
      {"measurement": "Potency", "setting": "[6]", "value": "75.7 µM (active)"},
      {"measurement": "Potency", "setting": "[7]", "value": "inactive"},
      {"measurement": "Potency", "setting": "[8]", "value": "inactive"},
      {"measurement": "Potency", "setting": "[9]", "value": "23.9 µM (active)"},
      {"measurement": "outcome", "setting": "[10]", "value": "inactive"}
    ]},
    {"compound": "COC(=O)c1cn(Cc2ccc(F)cc2)c2ccccc12", "values": [
      {"measurement": "Potency", "setting": "[6]", "value": "inactive"},
      {"measurement": "Potency", "setting": "[7]", "value": "inactive"},
      {"measurement": "Potency", "setting": "[8]", "value": "inactive"},
      {"measurement": "Potency", "setting": "[9]", "value": "inactive"},
      {"measurement": "outcome", "setting": "[10]", "value": "inactive"}
    ]},
    {"compound": "CCOC(=O)[C@]12Cc3cc(C)ccc3[C@H]1N(Cc1ccccc1)C(=O)c1ccccc12", "values": [
      {"measurement": "Potency", "setting": "[6]", "value": "inactive"},
      {"measurement": "Potency", "setting": "[7]", "value": "inactive"},
      {"measurement": "Potency", "setting": "[8]", "value": "inactive"},
      {"measurement": "Potency", "setting": "[9]", "value": "inactive"},
      {"measurement": "outcome", "setting": "[10]", "value": "inactive"}
    ]},
    {"compound": "CCOC(=O)[C@]12Cc3ccc(C)cc3[C@H]1N(C1CCCCC1)C(=O)c1cc(OC)ccc12", "values": [
      {"measurement": "Potency", "setting": "[6]", "value": "inactive"},
      {"measurement": "Potency", "setting": "[7]", "value": "inactive"},
      {"measurement": "Potency", "setting": "[8]", "value": "inactive"},
      {"measurement": "Potency", "setting": "[9]", "value": "inactive"},
      {"measurement": "outcome", "setting": "[10]", "value": "inactive"}
    ]}
  ]
}
